From PubChem BioAssay AID1822 (The Scripps Research Institute Molecular Screening Center, 2009) come the findings set out here.

Among all 290,000 compounds or so, about 3,500 (1.2%) were called active. Shown is part of a subset that was picked to be rich in actives. A number with no mark means an inactive call.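 Rule for the calls: active = inhibition above the campaign mean inhibition over all tested compounds plus 3 SD (cut at about 28% in these data); inactive = the rest.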

The test system of the assay is M18 aspartyl aminopeptidase (Plasmodium falciparum 3D7). The assay can be described thus: inhibition of P. falciparum M18 aminopeptidase – biochemical, QFRET, recombinant enzyme, primary screen (AID 1822).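 Note: 0% = plate median of test compound wells and 100% = 2 mM ZnCl2.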 To be noted: recombinant PfM18AAP, H-Glu-NHMec fluorogenic cleavage; at 7.35 µM; hits give high values.
The inhibition is the relative decrease from the control value, in per cent. As for `Cc1ccc(-n2c(C)cc(/C=N/Nc3ccc([N+](=O)[O-])cn3)c2C)c(C)c1`, the inhibition was 7.66%.
For `N#C/C(=C\c1ccc(-c2cccc([N+](=O)[O-])c2)o1)C(=O)NCCN1CCOCC1` the value was 2.81%; for `O=C(Nn1c(-c2ccccc2)nc2ccccc2c1=O)c1ccc([N+](=O)[O-])cc1`, -0.32%.
For the compound `CC(C)(C)OC(=O)NNc1c2ccccc2nc2ccccc12`, the inhibition is 29.7% (active).
Then `Cc1ccc(C2Nc3cccc4cccc(c34)N2)cc1`, with 19.1%.
For `O=C(NCCO)C(=O)NCC(c1ccc2c(c1)OCO2)N1CCN(c2ccc(F)cc2)CC1` (stereo not given) the value was 2.98%; for `COc1ccc(C(=O)N2CCCN(C)CC2)c(OC)c1`, -1.62%; for `N#Cc1ccsc1NC(=O)CN1CCN(S(=O)(=O)c2cc(Cl)ccc2Cl)CC1`, -4.98%.
For `COc1cccc2sc(NNC(=O)c3nc4ccccc4s3)nc12` the value was 30.1% (active); for `COc1ccccc1N1CCN(/N=C/c2ccc(O)cc2O)CC1`, 9.99%; for `CC(C)C1Cc2c(sc3c2c(=O)n(-c2ccccc2)c2nncn32)CO1` (stereo not given), 9.11%.
Consider `COc1ccccc1NC(=O)c1ccc(N2CC3CC(C2)c2cccc(=O)n2C3)c(NC(=O)c2cccnc2)c1` (stereo not given), for which the inhibition was 29.5% (active).
Then `COc1ccc(C(C(=O)NC(C)(C)C)N(Cc2ccc(F)cc2)C(=O)CCC(=O)Nc2cc(C)on2)cc1` (stereo not given), with -7.57%; and `Cc1ccnc(NC(=O)C2CCN(S(=O)(=O)c3c(C)c(C)cc(C)c3C)CC2)c1`, with 3.42%.
`COc1ccc(N2CCN(c3ccc([N+](=O)[O-])cc3Cl)CC2)cc1`: the inhibition is -8.52%.
As for `Cc1[nH]c(C)c(S(=O)(=O)N2CCC(C)CC2)c1C(=O)N1CCCC1`, the inhibition is -4.62%.
For `Cc1nccn1CC(=O)N/N=C/c1ccc(O)c(O)c1` the value was 59.7% (active); for `S=C(c1ccccc1)N1CCCC1`, -1.81%; for `N=c1c2c3c(sc2ncn1N)CCCC3`, 2.91%.
Consider `COc1cccc(NC(=S)NCCCN2CCOCC2)c1`, for which the inhibition was -6.09%.
In the case of `COc1cc(NC(=S)N2CCCC(C)C2)c(OC)cc1Cl` (stereo not given), the inhibition is 33.9% (active).
Then `COc1cccc2cc(C(=O)NCc3ccc(C)cc3)c(=N)oc12`, with 3.31%; and `COc1ccc(C(=O)Nc2c(N)nc(SCC(=O)Nc3ccc(C(C)=O)cc3)[nH]c2=O)cc1`, with 7.68%.
As for `Cc1ccc(NC(=O)CSc2sc3c(O)cc(=O)[nH]c3c2C#N)cc1C`, the inhibition was 9.88%.
Then `O=C(OCC1O[C@@H](OC(=O)c2cc(O)c(O)c(O)c2)[C@@H](OC(=O)c2cc(O)c(O)c(O)c2)[C@@H](OC(=O)c2cc(O)c(O)c(O)c2)[C@@H]1OC(=O)c1cc(O)c(O)c(O)c1)c1cc(O)c(O)c(O)c1` (stereo not given in full), with 41.3% (active); and `O=C(Cc1ccccc1)Nc1ccc(NC(=O)c2cccnc2)cc1`, with -1.2%; and `Cc1cccc(OCC(=O)NC2CC(C)(C)NC(C)(C)C2)c1`, with 7.98%.
Then `Cc1ccsc1C(=O)N[C@@H](C)c1nnc2ccccn12`, with -8.31%.
Then `COc1cc(/C=C2/C(=O)NN(c3ccc(F)cc3)C2=O)cc([N+](=O)[O-])c1O`, with 9.62%; and `COC(=O)c1ccccc1Sc1c(/C=N/OCc2ccc(Cl)cc2)c(C(F)(F)F)nn1C`, with 2.22%; and `CCn1c2ccc(F)cc2c2nnc(SCCN3CCOCC3)nc21`, with 10.1%.
Turning to `C=CCn1c(SCc2ccccc2)nc2c1c(=O)[nH]c(=O)n2C`, the inhibition is -4.12%.
Then `CC(C)OCCCNC(=O)CN1C(=O)/C(=C/c2ccccc2F)Oc2ccccc21`, with -19.2%; and `CC1(C)CC(=O)C/C(=N\NC(=O)c2cccs2)C1`, with 38.3% (active).
Consider `O=C(Nc1cc(N2CCOCC2)ncn1)NC1(C(F)(F)F)Oc2ccc(Cl)cc2O1` (stereo not given), for which the inhibition is 89.4% (active).
Then `COc1ccccc1NC(=O)CCC(=O)N1CC(C)Oc2ccc(C)cc21` (stereo not given), with -4.62%; and `C/C(=C\C(=O)c1ccccc1)Nc1cccc(O)c1`, with 31% (active).
For `CN(Cc1ccccc1)CC(O)COc1ccc(CNCc2cc3ccccc3s2)cc1` (stereo not given) the value was -3.49%; for `Cc1ccccc1Nc1nc(-c2cccnc2)cs1`, 1.18%; for `COc1ccc(-c2onc3ccc(C(C)=O)cc23)cc1`, 13.4%.
As to `Cc1cc(NS(=O)(=O)c2ccc(NC(=O)C(C)Oc3cccc(C)c3C)cc2)nc(C)n1` (stereo not given), the inhibition is 1.85%.
For `CCOc1ccc(/C=N\NC(=O)c2c(C)nc3cc(C)ccn23)cc1` the value was -0.74%; for `COc1ccc([N+](=O)[O-])cc1-c1nc2ccccc2nc1-c1ccccc1`, 0.66%.
`O=C(Nc1ncc([N+](=O)[O-])s1)C1COc2ccccc2O1` (stereo not given): the inhibition is 12%.
As for `Cc1ccc(Cl)cc1-c1ccc(/C=N/n2cnnc2)o1`, the inhibition was 32.8% (active).
As for `O=C(O)c1ccccc1-c1ccccc1C(=O)NCCc1ccccc1`, the inhibition is 0.27%.
With `CCC(C)Sc1nc2c(cnn2-c2ccc(F)cc2)c(=O)[nH]1` (stereo not given), the inhibition was 1.81%.
For `Oc1ccc(N=Cc2sc3ccccc3c2Cl)cc1` the value was 21.1%; for `Cc1c(Cl)cccc1NC(=O)[C@@]1(CC(=O)O)CC(/C=C/c2ccccc2)=NO1`, -3.65%.
With `CCOc1cccc(/C=N/N2C(=O)CSC2=S)c1O`, the inhibition was 38.7% (active).
For `Cc1ccc(S(=O)(=O)CC(=O)NC(C)c2ccccc2)cc1` (stereo not given) the value was -6.39%; for `COc1ccc(N/C=C(\C2OC(=O)c3ccccc32)[N+](=O)[O-])cc1` (stereo not given), 38.8% (active); for `Cc1nnc(N/N=C/c2cccs2)[nH]c1=O`, 0.78%.
For `CC1CCN(C(=O)CCc2nnc3ccc(NCc4ccco4)nn23)CC1` the value was 23.2%.
Then `COc1cc(C2/C(=C(\O)c3ccc4c(c3)CC(C)O4)C(=O)C(=O)N2Cc2ccco2)ccc1O` (stereo not given), with 45.6% (active); and `Cc1ccc(NNC(=O)c2c(F)cccc2Cl)cc1Cl`, with 5.54%; and `Oc1c(C(c2cccs2)N2CCN(c3ccc(F)cc3)CC2)sc2ncnn12` (stereo not given), with 16.4%.
`C=CCNC(=S)NNc1ncnc2sc3c(c12)CC(C)(C)OC3`: the inhibition was 30.1% (active).
For `Cc1[nH]c(C)c(S(=O)(=O)N2CCN(c3cccc(C(F)(F)F)c3)CC2)c1C(=O)N1CCCCC1` the value was 3.83%; for `CCc1ccc(-c2cc3c(=O)n(CC(=O)NCCCN4CCN(Cc5ccccc5)CC4)nc(C)n3n2)cc1`, -0.45%.
As for `CSc1ccc(CNC(=O)c2ccc(NC(=O)C3=CSCCO3)cc2)cc1`, the inhibition is 6.37%.
Then `O=C(CCCN1C(=O)/C(=C/c2cccs2)SC1=S)Nc1ccc(O)cc1`, with 1.87%; and `Cc1cc(NC(=O)CCC(=O)N(Cc2ccccc2)C(C(=O)NC2CCCC2)c2ccc(C)o2)no1` (stereo not given), with 8.33%.
For `Cc1ccc(NC2CCCN(C(=O)CCC3(C)CC3)C2)cc1C` (stereo not given), the inhibition is 12.1%.
For `COc1ccc(OCc2nnc3n2N=C(c2ccccc2)C(CC(=O)O)S3)cc1` (stereo not given) the value was 33.1% (active).
